# Bioassay records (PubChem BioAssay)
# A selection: hits, their analogues and other compounds. The true share with any hit is near 6.1%.
# D3 antag: D3 dopamine receptor (human) antagonism; P35462; 360,000 compounds, 2.5% hits; max response, negative = inhibition, %; D3R cells, DiscoveRx beta-arrestin luminescence, antagonist mode; active compounds read low; in the data active means max response below about -50%; inconclusive means no clear call, values can overlap the other calls
#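 Cells expressing the human receptor were seeded at 1500 cells/well, incubated overnight at 37 degrees C in 5% CO2, then exposed to library compounds with dopamine controls for 90 minutes at 37 degrees C before luminescent detection.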
# D1 agonist: activates the human D1 dopamine receptor | P21728 | HEK293 T-REx D1 cells, calcium flux, agonist mode | activation, % at 2 µM | 360,000 compounds, 1% hits | AID 504660; in the data active means activation above about 30%
# Target sequence (P21728 whole entry, looked up): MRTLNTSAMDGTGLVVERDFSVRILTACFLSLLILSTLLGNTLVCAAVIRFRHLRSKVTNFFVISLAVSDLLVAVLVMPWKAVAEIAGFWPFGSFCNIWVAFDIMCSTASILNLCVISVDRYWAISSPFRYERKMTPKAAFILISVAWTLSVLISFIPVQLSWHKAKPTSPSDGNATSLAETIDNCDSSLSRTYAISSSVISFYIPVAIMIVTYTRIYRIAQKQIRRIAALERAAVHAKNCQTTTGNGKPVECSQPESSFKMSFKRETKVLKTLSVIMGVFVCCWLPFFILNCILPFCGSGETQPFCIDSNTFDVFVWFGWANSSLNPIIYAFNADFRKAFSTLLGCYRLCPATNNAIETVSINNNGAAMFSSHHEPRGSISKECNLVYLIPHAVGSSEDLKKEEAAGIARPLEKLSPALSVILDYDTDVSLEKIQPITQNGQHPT
#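 Agonism was scored from calcium flux recorded over 180 s (1 read/s) after pintool compound addition, following a 10-cycle baseline. Cells were inducible force-coupled HEK293 TREx D1, plated overnight at 30 C and loaded with no-wash calcium dye.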
# D1 antag: human D1 dopamine receptor antagonism | P21728 | HEK293 TREx D1 cells, calcium flux, dopamine EC80; active compounds read low | activity change, negative = inhibition, % at 10 µM | 360,000 compounds, 3.2% hits; in the data active means activity change below about -30%
#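 Tetracycline-induced HEK293 T-REx cells with force-coupled D1 receptor were loaded with a no-wash calcium dye. Compound was added after a 10 s baseline and read kinetically for 180 s; EC80 dopamine was then added and calcium flux followed another 180 s.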
# D1 potentiator: enhances dopamine response at the human D1 receptor; AID 504651; potentiation, % at 10 µM; 360,000 compounds, 0.036% hits; HEK293 TREx D1 cells, calcium flux, dopamine EC20 potentiation; P21728; in the data active means potentiation above about 30%
# DRD3 agonist: activates the human D3 dopamine receptor; P35462; D3R DiscoveRx beta-arrestin cells, luminescence, 90 min; max activation, %; 410,000 compounds, 0.58% hits; in the data active means max activation above about 30%
#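 Cells at 1500/well, incubated overnight, then treated with pinned compounds (dopamine as control) for 90 min at 37 degrees C. DiscoveRx reagent added for 30 - 60 minutes at room temperature; luminescence read.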
# Numbers stand for hits; - = inactive; ? = inconclusive; . = not tested or not shown; ! = not confirmed by another sample.
SMILES,D3 antag,D1 agonist,D1 antag,D1 potentiator,DRD3 agonist
CCCCn1c(=N)n(CC(O)COc2ccc(C)cc2)c2ccccc21 (stereo unspecified),-,-,-,-,-
COc1ccc(Cl)cc1NC(=O)CCCn1c(C)c2cnn(-c3ccccc3)c(=O)c2c1C,.,-,-79,-,42
Cc1cc2c(s1)c1cnn(Cc3ccc(Cl)c(Cl)c3)c(=O)c1n2C,.,-,-,-,.
O=C(NC(=S)Nc1ccccn1)c1ccccc1,-,-,-,-,-
CN(Cc1ccccc1)S(=O)(=O)c1ccc(NC(=O)C2CCCCC2C(=O)O)cc1 (stereo unspecified),-,.,.,.,-
CC(=O)n1cc([C@@H]2C=C(C(=O)N3CCN(Cc4ccccc4)CC3)O[C@H](OCc3ccc(CO)cc3)C2)c2ccccc21,-60.6,-,-,-,-
CCOC(=O)/C(=C/C=C1\Sc2cc(OCC)c(OCC)cc2N1CC)C(C)=O,-,216,-30,-,-
NC(=O)NC(=O)COC(=O)c1cccc(S(=O)(=O)N2CCCCCC2)c1,-,-,-44,-,-
CCOC(=O)c1c(NC(=O)Cc2ccccc2)sc2c1CCN(CC)C2,-64,-,-,-,-
CC1(C)OC(=O)C2(Cc3ccccc3N3CCCC32)C(=O)O1 (stereo unspecified),.,-,-,-,.
C[C@H](NC(=O)OC(C)(C)C)c1nnc(SCc2ccc(Cl)cc2Cl)o1,.,-,-,-,-
CCCN1C(=O)/C(=C/C=C2\N(CC)c3ccccc3C2(C)C)SC1=S,-,63,-,-,-
Cn1c(=O)c(=O)n(C)c2cc(NS(=O)(=O)c3ccc(Br)cc3)c(Cl)cc21,.,-,-,-,-
COc1ccc(CN2CCC(C(=O)c3ccc(Cl)cc3)CC2)cc1,-88,-,-,-,-
COC(=O)N/N=C/c1cc(N=Nc2ccccc2Cl)ccc1O,-91,-,-,-,-
Cc1ccc(CSC2=Nc3ccccc3C3=NC(CC(=O)NC4CCCCC4)C(=O)N23)cc1 (stereo unspecified),.,-,-,-,-
N#CCSc1nc2c(cc1C#N)CCCC2,-,-,-32,-,-
Cn1cc(CN2CCc3ccccc3C2)c2ccccc21,-95,-,-,-,-
COc1ccc(C(CNC(=O)CCNS(=O)(=O)c2ccc(Br)cc2)N2CCOCC2)cc1 (stereo unspecified),-,.,.,.,-
COc1ccccc1-c1noc(-c2ccc(NC(C)C)c([N+](=O)[O-])c2)n1,.,-,-,-,-
COc1cccc(NC(=S)N/N=C2/CCCCc3ccccc32)c1,-60,-,-,-,-
O=C(COC(=O)c1ccccc1Cl)Nc1nccs1,-,44.9,-,-,-
CCC(=O)/C=C1/Sc2ccccc2N1CC,-,-,-,-,-
Cc1ccccc1OCCNc1cc(N2CCCCC2)ccc1[N+](=O)[O-],-,-,-,-,-
Cc1cc(OCCOCCN2CCCC2)ccc1C(C)C,-58.2,-,-,-,-
SMILES,D3 antag,D1 agonist,D1 antag,D1 potentiator,DRD3 agonist
C#CCOCCOCCOCCNc1nc(N2CCN(C(=O)[C@H]([C@@H](C)CC)n3cc(CCCN=C(N)N)nn3)CC2)nc(N2CCN(C(=O)[C@H](CCCCN)n3cc(CCC(=O)O)nn3)CC2)n1,-,-,-,-,48
COc1cc(C(=O)OCCN2CCOCC2)cc(OC)c1OC,-,-,-,-,-
c1ccc(NC2=NCCN2CCCC2CCCCC2)cc1,?,32.9,-,-,-
COc1ccc(OCC(=O)Nc2cc(-c3nc4ccccc4s3)ccc2C)cc1,.,-,-,-,-
CCC(C)(C)NC(=O)C1CCC(CNS(=O)(=O)c2cccc3nsnc23)CC1 (stereo unspecified),-,-,-40,-,-
O=C(C1CCN(CC2CC=CCC2)CC1)N(CCc1ccccc1)Cc1ccccc1 (stereo unspecified),-61,-,-,-,-
Cc1oc(-c2cccc(Cl)c2)nc1CN1CCCC(C(=O)NCc2ccc(Cl)cc2)C1 (stereo unspecified),.,-,-,-,-
COc1ccc(NC(=O)Cn2cnc3ccc(S(=O)(=O)N4CCC(C)CC4)cc3c2=O)cc1Cl,.,-,-,-,-
COc1nc(-c2ccccc2)ccc1-c1noc(-c2ccccc2)n1,-,-,-,-,-
